Potency and outcome data for 16 molecules are collected here from PubChem BioAssay (NCATS).

Experiment [1] is described as follows: Cell Viability - LYMP2-001 (AID 921). Note: nearly all actives have a fitted effect of over 70% in size. Note: potency is the fitted concentration of half-maximal effect. In outline: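 Cellular ATP loss read by luciferase luminescence after 24 h compound exposure at 37 C in complete medium. LYMP2-001 lymphoblastoid cells, 2500/well; qHTS concentration-response data fitted with Hill equation for AC50.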
The nature of experiment [2]: MultiTox-Fluor Cytotoxicity Assay - LYMP1-001 - Dead Cells (AID 946). Note: potency is the fitted concentration of half-maximal effect. In a few lines: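 LYMP1-001 lymphoblastoid cells (2500/well) treated 16 h at 37 C. Dead-cell protease cleavage of bis-AAF-R110 read at Ex/Em 485/520. Normalized to DMSO and 15 uM tetraoctylammonium bromide; AC50 from Hill fits.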
A short description of experiment [3]: MultiTox-Fluor Cytotoxicity Assay - LYMP1-001 - Live Cells (AID 947). Note: potency is the fitted concentration of half-maximal effect.
Experiment [4] in a line: Cell Viability - LYMP1-002 - Assay at 16 hr (AID 948). Note: potency is the fitted concentration of half-maximal effect. In a few lines:
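ATP luminescence (CellTiter-Glo) was measured after 16 hr compound exposure at 37 C of 2500 lymphoblastoid LYMP1-002 cells per well. Concentration-response curves were fitted with the Hill equation to give AC50.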

Experiment [5] in a line: MultiTox-Fluor Cytotoxicity Assay - LYMP1-002 - Live Cells (AID 955). Note: potency is the fitted concentration of half-maximal effect. In outline:
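Read-out is live-cell protease activity (cell-permeant GF-AFC substrate, fluorescence Ex/Em=405/510), where a decrease indicates acute toxicity. Human lymphoblastoid cells were treated 16 hours at 37 C in a concentration series, and AC50 values came from standard Hill modelling.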

Experiment [6] can be described thus: MultiTox-Fluor Cytotoxicity Assay - LYMP1-002 - Dead Cells (AID 960). Note: nearly all actives have a fitted effect of over 60% in size. Note: potency is the fitted concentration of half-maximal effect. In a few lines:
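LYMP1-002 cells 2500/well; 5 hr 37 C pre-incubation; compound 16 hr 37 C; MultiTox-Fluor reagent 60 min RT; dead-cell fluor Ex/Em 485/520. Norm. to DMSO (0%) vs 15 uM tetraoctylammonium bromide (100%); Hill AC50.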

Experiment [7] in a line: MultiTox-Fluor Cytotoxicity Assay - LYMP1-003 - Dead Cells (AID 961). Note: nearly all actives have a fitted effect of over 70% in size. Note: potency is the fitted concentration of half-maximal effect. In outline:
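LYMP1-003 human lymphoblastoid cells (2500/well) exposed to compound 16 h at 37 C in complete medium; dead-cell protease read with bis-AAF-R110 fluorescence (Ex/Em 485/520) after 60 min at room temperature. Normalized to DMSO and 15 uM tetraoctylammonium bromide; AC50 from Hill fit.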

Experiment [8] is described as follows: MultiTox-Fluor Cytotoxicity Assay - LYMP1-003 - Live Cells (AID 962). Note: potency is the fitted concentration of half-maximal effect. In a few lines:
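qHTS, 1536-well; 2500 cells/well LYMP1-003; 5 hr 37 C settle; cpd 16 hr 37 C; MultiTox-Fluor reagent 60 min RT; live-cell protease fluor. 405/510; Hill-fit AC50; tetraoctylammonium bromide pos. ctrl.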

Experiment [9] in a line: Cell Viability - LYMP1-003 - Assay at 24 hr (AID 963). Note: potency is the fitted concentration of half-maximal effect. In a few lines:
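Cells seeded at 2500/well, 5 hr at 37 C; compounds added; 24 hr at 37 C; CellTiter-Glo added, 30 min room temperature; luminescence read. Decrease in ATP taken as cytotoxicity, AC50 from Hill modelling.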

Experiment [10] is described as follows: Cell Viability - LYMP1-003 - Assay at 40 hr (AID 964). Note: nearly all actives have a fitted effect of over 60% in size. Note: potency is the fitted concentration of half-maximal effect. In outline:
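Cells were seeded at 2500 per well and incubated 5 hr at 37 C. Compounds were added across a concentration series and left 40 hr at 37 C. CellTiter-Glo was added for 30 min at room temperature before luminescence reading.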

A short description of experiment [11]: qHTS Assay for Identification of Small Molecule Agonists for Thrombopoietin (TPO) Signaling Pathway (AID 917). Note: potency is the fitted concentration of half-maximal effect. In outline:
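Reporter: GpIIb promoter–luciferase in murine Ba/F3 expressing human TPO receptor. Pre-starved of IL-3 overnight; compounds with 26 pM TPO, 24 hrs, 37 C/5% CO2; luminescence read.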
In general terms: qHTS replaces the single test concentration by a dilution series.

Experiment [12] concerns the target Pyruvate kinase (Leishmania mexicana) (UniProt Q27686). Briefly: qHTS Validation Assay for Inhibitors of Leishmania Mexicana Pyruvate Kinase (AID 945). Note: potency is the fitted concentration of half-maximal effect. In a few lines: (§1)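 The enzyme is a highly purified E451W mutant of LmPYK used at 0.2 nM. It converts 0.5 mM PEP and 0.1 mM ADP over 1 h at room temperature; product ATP is quantified by luciferase luminescence relative to DMSO controls.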

Experiment [13] deals with Pyruvate kinase PKM (Homo sapiens) (UniProt P14618). Briefly: qHTS Assay for Activators of Human Muscle Pyruvate Kinase (AID 954; active = well fitted curve in the direction sought with a large enough effect, not every such curve was filed as active). In a few lines: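 Purified human PKM2 (0.1 nM) with 0.5 mM PEP (Km) and 0.1 mM ADP in 50 mM imidazole pH 7.2, KCl, MgCl2, 1 h at room temperature; ATP formed read by coupled luciferase luminescence. Normalized to no-enzyme/110 uM thiadiazolimine inhibition; 0.3 nM enzyme column for activation.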
Sequence of Pyruvate kinase PKM (Homo sapiens) (P14618 whole entry, looked up): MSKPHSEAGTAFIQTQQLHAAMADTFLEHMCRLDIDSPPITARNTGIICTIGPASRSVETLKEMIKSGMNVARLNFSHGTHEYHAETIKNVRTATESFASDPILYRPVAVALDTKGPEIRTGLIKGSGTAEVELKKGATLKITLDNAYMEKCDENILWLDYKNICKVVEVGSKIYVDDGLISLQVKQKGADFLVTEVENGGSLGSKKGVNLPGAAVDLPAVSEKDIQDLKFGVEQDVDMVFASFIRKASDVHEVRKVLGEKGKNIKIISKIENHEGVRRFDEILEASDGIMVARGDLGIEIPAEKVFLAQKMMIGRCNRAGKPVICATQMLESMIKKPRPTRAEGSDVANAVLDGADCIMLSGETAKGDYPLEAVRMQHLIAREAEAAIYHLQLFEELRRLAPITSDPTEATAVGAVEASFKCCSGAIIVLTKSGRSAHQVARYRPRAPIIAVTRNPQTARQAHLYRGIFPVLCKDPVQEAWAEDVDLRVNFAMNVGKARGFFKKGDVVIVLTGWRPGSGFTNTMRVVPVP

Experiment [14] deals with Muscarinic acetylcholine receptor M1 (Rattus norvegicus) (UniProt P08482). Briefly: qHTS Assay for Antagonists of Acetylcholine Muscarinic M1 Receptor: Measurement of IP-One Response (AID 944). Note: nearly all actives have a fitted effect of over 75% in size. Note: potency is the fitted concentration of half-maximal effect. In outline:
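M1-CHO (rat), 2000 cells/well, overnight recovery; cpd 10 min; carbachol EC80 (200 nM), 30 min, HEPES buffer + 50 mM LiCl pH 7.4; IP-One HTRF, Ex 337, Em 620/665 nm.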

Experiment [15] is described as follows: Confirmation and Secondary Assay for Modulators of Hemoglobin Beta Chain Splicing at IVS2 705 locus (AID 930).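 Note: HeLa cells stably expressing the EGFP-705 splicing reporter; GFP fluorescence per well restored by corrected splicing of the IVS2-705 intron in EGFP; series mostly up to about 46 µM.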 In outline:
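Splice-correction reporter: EGFP cDNA split by beta-globin intron 2 bearing the 705 mutation, stably in HeLa. Compound incubation 2 days, 37C; fluorescent objects 5-250 µm summed per well.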

Experiment [16] addresses Pyruvate kinase PKM (Homo sapiens) (UniProt P14618). Briefly: qHTS Assay for Inhibitors of Human Muscle Pyruvate Kinase (AID 958). In outline: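 Enzyme was run at intermediate activity so both inhibitors and activators could be detected. ATP formed from ADP and PEP by 0.1 nM human PKM2 during a 1 h room-temperature incubation was quantified by coupled luciferase luminescence.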

Experiment [17] deals with Pyruvate kinase (Leishmania mexicana) (UniProt Q27686). Briefly: qHTS Validation Assay for Activators of Leishmania Mexicana Pyruvate Kinase (AID 959). In a few lines: as §1
Sequence of Pyruvate kinase (Leishmania mexicana) (Q27686 2-499 E452W): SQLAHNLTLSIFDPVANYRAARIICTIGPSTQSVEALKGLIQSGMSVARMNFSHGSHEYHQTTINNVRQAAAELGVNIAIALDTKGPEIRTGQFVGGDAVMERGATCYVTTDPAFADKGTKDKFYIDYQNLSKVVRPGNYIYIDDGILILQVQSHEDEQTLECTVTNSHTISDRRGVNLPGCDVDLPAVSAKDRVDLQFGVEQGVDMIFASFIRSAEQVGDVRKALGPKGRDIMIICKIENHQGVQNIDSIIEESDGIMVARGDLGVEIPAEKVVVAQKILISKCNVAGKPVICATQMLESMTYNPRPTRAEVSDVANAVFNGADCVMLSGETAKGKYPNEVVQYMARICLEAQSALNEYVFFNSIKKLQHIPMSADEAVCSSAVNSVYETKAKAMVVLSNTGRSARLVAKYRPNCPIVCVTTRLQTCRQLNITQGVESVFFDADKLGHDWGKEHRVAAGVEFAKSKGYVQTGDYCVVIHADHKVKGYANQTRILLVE
Experiment [18] in a line: qHTS Assay for Identification of Small Molecule Antagonists for Thrombopoietin (TPO) Signaling Pathway (AID 918). Note: potency is the fitted concentration of half-maximal effect; nearly all actives have a fitted effect of over 60% in size. Conditions: TPO-dependent cell signaling reporter, antagonist mode. In outline:
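Ba/F3 (murine, hTPO-R, GPIIb-luc reporter); overnight IL-3 withdrawal; cpd + TPO 26 pM final (EC50); 24 h 37 C/5% CO2; Steadylite luminescence after 10 min RT.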

Experiment [19] deals with Muscarinic acetylcholine receptor M1 (Rattus norvegicus) (UniProt P08482). Briefly: qHTS Assay for Antagonists of Acetylcholine Muscarinic M1 Receptor: Kinetic Measurement of Intracellular Calcium Response (AID 943).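 Note: Fluo-4 calcium signal as peak divided by basal fluorescence over 4 min; series mostly up to about 35 µM; nearly all actives have a fitted effect of over 75% in size.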 In a few lines: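 Rat M1-CHO cells, 2000/well, overnight → Fluo-4 no-wash dye with probenecid, 1 h 37C → compound 10 min, room temp → basal read 6 s → carbachol EC80 (100 nM) → 4 min kinetic read; peak/basal.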
Sequence of Muscarinic acetylcholine receptor M1 (Rattus norvegicus) (P08482 whole entry, looked up): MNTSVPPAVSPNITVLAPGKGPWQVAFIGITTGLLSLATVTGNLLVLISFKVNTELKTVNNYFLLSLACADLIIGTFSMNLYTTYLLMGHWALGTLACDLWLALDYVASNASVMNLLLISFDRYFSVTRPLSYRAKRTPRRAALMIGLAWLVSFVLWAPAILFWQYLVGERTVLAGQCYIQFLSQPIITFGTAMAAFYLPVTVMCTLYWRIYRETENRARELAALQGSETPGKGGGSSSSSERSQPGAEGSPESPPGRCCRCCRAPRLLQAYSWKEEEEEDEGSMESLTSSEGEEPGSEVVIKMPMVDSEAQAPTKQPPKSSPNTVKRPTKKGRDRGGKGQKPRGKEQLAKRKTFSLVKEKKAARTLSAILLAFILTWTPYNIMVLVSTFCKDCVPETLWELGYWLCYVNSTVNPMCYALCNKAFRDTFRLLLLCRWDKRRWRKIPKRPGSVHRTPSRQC

Results filed as inconclusive are left out. Activity calls are given as the source filed them. Unless noted, calls come from the whole dose curve; as a rule, active = well fitted curve in the direction sought with a large enough effect; inconclusive = small, poorly fitted or top-dose-only effect, or another doubt; inactive = no such curve, though single readings can be large; an effect the other way counts as inactive or inconclusive.

Turning to `CN(C)c1ccc(C(=C2C=CC(=[N+](C)C)C=C2)c2ccccc2)cc1`, the Potency in [1] was 199 nM (active); in experiment [2] it was 501 nM (active); in experiment [3] it was 1000 nM (active); in experiment [4], 1580 nM (active); in experiment [5] it was 1580 nM (active); in experiment [6] it was 1580 nM (active). For the same molecule, the Potency in experiment [7] is 2000 nM (active); in experiment [8], 2000 nM (active); in experiment [9], 2000 nM (active); in [10], 631 nM (active).
Regarding `O=C1NC(O)=NC1(c1ccccc1)c1ccccc1`, the Potency result in experiment [11] and in experiment [12] was “inactive” in each case. Also, the call in [13] was inactive.
On to `Cn1c(=O)c2[nH]c(-c3ccccc3)nc2n(C)c1=O`, for which the Potency entry in experiment [11], in experiment [14] and in [12] was “inactive” each time. The molecule was classed as inactive in experiment [13].
In the case of `COC(=O)c1c(C)[nH]c(C)c1C(=O)c1ccccc1Cc1ccccc1`, the Potency entry in [11], in experiment [14] and in [12] was “inactive” each time. Besides, the molecule was classed as inactive in experiment [13].
On to `O=C(O)c1cc(O)c(O)c(O)c1`, for which the Potency entry in [1], in experiment [2], in experiment [4], in experiment [5], in [7] and in experiment [8] was “inactive” in each case. Moreover, in experiment [9], the Potency entry was “inactive”. Besides, the result in experiment [15] was inactive.
In the case of `O=C(O)/C=C\C(=O)O`, the Potency result in experiment [1], in experiment [2], in experiment [3], in experiment [4], in [5] and in experiment [6] was “inactive” throughout. Also, the Potency entry in [7], in [8], in [9] and in experiment [10] was “inactive” throughout.
In the case of `CC(C)NC[C@H](O)COc1cccc2[nH]ccc12`, the Potency result in experiment [11] and in [12] was “inactive” throughout. Besides, in experiment [13], the call was inactive.
In the case of `Cc1ccc(O)c(N=Nc2ccccc2)n1`, the Potency in [11] was 79.4 nM (active); in [12] it was 6310 nM (active); in [16] it was 6310 nM (active). Further, the Potency result in experiment [14] and in experiment [17] was “inactive” in each case. Also, the result in experiment [13] was inactive.
On to `CCCOC(=O)c1ccc(O)cc1`, for which the Potency result in experiment [1], in experiment [2], in [3], in experiment [4], in experiment [5] and in [6] was “inactive” each time. The Potency result in experiment [7], in experiment [8], in [9] and in experiment [10] was “inactive” each time.
With `Nc1ccc([N+](=O)[O-])cc1O`, the Potency result in experiment [1], in [2], in experiment [3], in [4], in experiment [5] and in experiment [6] was “inactive” throughout. The Potency result in [7], in experiment [8], in [9] and in experiment [10] was “inactive” throughout.
As for `NO`, the Potency result in experiment [11], in experiment [14] and in experiment [12] was “inactive” each time. Also, the molecule was classed as inactive in experiment [13].
For the molecule `O=C(Nc1ccccc1)c1cc([N+](=O)[O-])ccc1Cl`, the Potency in [11] is 1580 nM (active). The Potency entry in [14] and in experiment [17] was “inactive” in each case. The call in experiment [13] was inactive.
Turning to `COc1cccc(C(=O)NCCN2CCN(c3ccc(Cl)cc3)CC2)c1`, the Potency result in experiment [11] and in [12] was “inactive” throughout. Besides, the molecule was called inactive in experiment [13].
Take `CN=c1nc(-c2ccccc2)n(-c2ccccc2)s1`: the Potency in [18] is 2510 nM (active); in [14], 12600 nM (active); in experiment [12], 5010 nM (active); in [16], 25100 nM (active). Also, in [13], the outcome was inactive. Also, the Potency entry in [17] is “inactive”.
On to `O=C1C(SCCO)=C(SCCO)C(=O)c2ccccc21`, for which the Potency in experiment [18] was 1260 nM (active); in experiment [14], 10000 nM (active). Further, the Potency result in experiment [19] and in experiment [12] was “inactive” each time. Also, in experiment [13], the outcome was inactive.
As to `O=C(/C=C/c1ccc(O)c(O)c1)OCCc1ccccc1`, the call in [15] was inactive.
